# Values quoted from earlier work in PubChem BioAssay AID977611.
# Out of some 3,900 compounds screened, about 3,900 (100%) were called active. Cut-off not given; nearly all actives show Kd up to about 4200 µM. The set was probably picked from earlier hits. Some of the results follow. Where a SMILES comes first, the peptide text is derived from it. Non-standard residues stand in square brackets, D forms with d. Square brackets hold non-standard residues; d marks the D form. Residues, ends and D or L forms follow the SMILES beside them. Peptide text beside a SMILES is read from it. [ ]: non-standard residue; d: D form. The star is where a group is joined. Lys(Me3) = C[N+](C)(C)CCCC[C@H](N)C(=O)O; Orn(CH(NH2)2) = NC(N)NCCC[C@H](N)C(=O)O; X1 = C[C@H](Cc1ccc(O)cc1)N*; Leu(ol) = CC(C)C[C@H](N)CO; Nva = CCC[C@H](N)C(=O)O
# Assay: PubChem AID 977611
# Details: PDB protein-ligand complexes, literature Kd
molecule,measurement,setting,value
COc1ccc2c(c1OC)CN(C)c1c-2ccc2cc3c(cc12)OCO3,Kd,"protein: Chitinase A, PDB entry 3arw",0.7 µM (active)
O=C(O)[C@@H]1COc2ccccc2O1,Kd,"protein: Pantothenate synthetase (T2A, E77G mutation), PDB entry 4de5",700 µM (active)
same,Kd,"protein: Pantothenate synthetase (T2A, E77G mutation), PDB entry 4g5f",900 µM (active)
CC(=O)NCCCC[C@H](NC(=O)[C@H](CCCNC(N)N)NC(=O)CNC(=O)[C@H](Cc1ccc(O)cc1)NC(=O)[C@@H](N)CO)C(=O)N[C@@H](CCCCN)C(=O)N[C@@H](CCCNC(N)N)C(=O)N[C@@H](CCCNC(N)N)C(=O)N[C@@H](CCC(N)=O)C(=O)N[C@@H](CCCNC(N)N)C(=O)N[C@@H](CS)C(=O)O (H-SYG[Orn(CH(NH2)2)]K(Ac)K[Orn(CH(NH2)2)][Orn(CH(NH2)2)]Q[Orn(CH(NH2)2)]C-OH),Kd,"protein: p300/CBP-associated factor (PCAF), PDB entry 1jm4",10 µM (active)
CC(C)C[C@H](NC(=O)[C@H](CCCNC(N)N)NC(=O)[C@H](CCC(N)=O)NC(=O)[C@H](Cc1ccc(O)cc1)NC(=O)[C@@H](N)CC(=O)O)C(=O)O (H-DYQ[Orn(CH(NH2)2)]L-OH),Kd,"protein: AP-3 complex subunit mu-1, PDB entry 4ikn",14 µM (active)
CC(C)C[C@H](NC(=O)[C@H](CCC(N)=O)NC(=O)[C@H](CS)NC(=O)[C@H](CO)NC(=O)[C@@H](N)CC(C)C)C(=O)N[C@@H](Cc1ccc(O)cc1)C(=O)N[C@@H](CCC(N)=O)C(=O)N[C@@H](CCCNC(N)N)C(=O)O (H-LSCQLYQ[Orn(CH(NH2)2)]-OH),Kd,"protein: Thymidylate synthase, PDB entry 3n5e",0.151 µM (active)
CSCC[C@H](N)C(=O)N[C@@H](C)C(=O)N[C@@H](CO)C(=O)O (H-Met-Ala-Ser-OH),Kd,"protein: human-like mitochondrial peptide deformylase (G47C, L112E mutant), PDB entry 4je8",6.1 µM (active)
CSCC[C@H](NC(=O)[C@H](CCCNC(N)N)NC(=O)[C@H](CO)NC(=O)[C@H](C)N)C(=O)N[C@@H](CCC(=O)O)C(=O)N[C@@H](CCC(=O)O)C(=O)N[C@H](C(=O)N[C@@H](CC(=O)O)C(=O)O)C(C)C (H-AS[Orn(CH(NH2)2)]MEEVD-OH),Kd,"protein: Protein UNC-45, PDB entry 4i2z",13.5 µM (active)
CC(C)[C@H](NC(=O)[C@H](CC(=O)O)NC(=O)[C@@H](NC(=O)[C@H](CC(=O)O)NC(=O)[C@H](CO[P+](O)(O)O)NC(=O)[C@@H](N)CC(=O)O)[C@@H](C)O[P+](O)(O)O)C(=O)N[C@@H](CCC(=O)O)C(=O)N[C@@H](CCC(=O)O)C(=O)O,Kd,"protein: DNA topoisomerase 2-binding protein 1, PDB entry 3ueo",94 µM (active)
H-AEDDVE-OH,Kd,"protein: AH RECEPTOR-INTERACTING PROTEIN, PDB entry 4apo",12.3 µM (active)
CSCC[C@H](NC(=O)[C@H](CCC(=O)O)NC(=O)[C@@H](NC(=O)[C@H](CC(=O)O)NC(=O)[C@H](C)N)[C@@H](C)O)C(=O)N[C@@H](CCC(=O)O)C(=O)N[C@@H](CCC(=O)O)C(=O)N[C@H](C(=O)N[C@@H](CC(=O)O)C(=O)O)C(C)C (H-ADTEMEEVD-OH),Kd,"protein: TPR repeat-containing protein associated with Hsp90, PDB entry 2lsv",5.41 µM (active)
CC(=O)N[C@@H](CC(=O)O)C(=O)N[C@@H](CCC(=O)O)C(=O)N[C@H](C(=O)N[C@@H](CC(=O)O)[C@@H](C)O)C(C)C,Kd,"protein: Procaspase-3 (D175A mutation), PDB entry 4jr0",0.0063 µM (active)
CCC[C@H](NC(=O)[C@@H](N)CO)C(=O)N[C@@H](CCSC)C(=O)N[C@@H](C)C(=O)N[C@@H](CCC(=O)O)C(=O)N[C@H](C(=O)N[C@@H](CC(=O)O)C(=O)O)C(C)C (H-S[Nva]MAEVD-OH),Kd,"protein: AH RECEPTOR-INTERACTING PROTEIN, PDB entry 4aif",14.4 µM (active)
CC(C)C[C@H](NC(=O)[C@H](CCC(=O)O)NC(=O)CNC(=O)[C@@H](NC(=O)[C@H](CO[P+](O)(O)O)NC(=O)[C@@H]1CCCN1C(=O)[C@H](CC(=O)O)NC(=O)[C@@H](NC(=O)[C@H](CCC(=O)O)NC(=O)[C@@H](N)CCCCN)C(C)C)[C@@H](C)O)C(=O)N[C@@H](CCC(N)=O)C(=O)O,Kd,"protein: Kelch-like ECH-associated protein 1, PDB entry 3wdz",0.12 µM (active)
CSCC[C@H](NC(=O)[C@H](CCCCN)NC(=O)[C@H](CCC(=O)O)NC(=O)[C@H](CCCCN)NC(=O)[C@H](CCCNC(N)N)NC(=O)[C@@H]1CCCN1C(=O)[C@@H]1CCCN1C(=O)[C@@H](NC(=O)[C@H](CC(C)C)NC(=O)[C@@H]1CCCN1C(=O)[C@@H]1CCCN1C(=O)[C@H](CCC(N)=O)NC(=O)CN)C(C)C)C(=O)N[C@@H](CCCNC(N)N)C(=O)NCC(=O)N[C@@H](CCCCN)C(=O)O (H-GQPPLVPP[Orn(CH(NH2)2)]KEKM[Orn(CH(NH2)2)]GK-OH),Kd,"protein: Grb2-related adaptor protein 2(SH3 domain), PDB entry 1uti",2.4 µM (active)
CC(C)C[C@H](NC(=O)[C@H](CCCNC(N)N)NC(=O)[C@@H](N)CCCNC(N)N)C(=O)N[C@@H](CCC(N)=O)C(=O)N[C@@H](CCCCN)C(=O)NCC(=O)N[C@@H](CC(N)=O)C(=O)N[C@@H](CC(C)C)C(=O)N1CCC[C@H]1C(=O)N[C@H](C(=O)N[C@@H](CCCNC(N)N)C(=O)O)C(C)C (H-[Orn(CH(NH2)2)][Orn(CH(NH2)2)]LQKGNLPV[Orn(CH(NH2)2)]-OH),Kd,"protein: ERK2, PDB entry 2fys",44 µM (active)
CSCC[C@H](NC(=O)[C@@H]1CCCN1C(=O)[C@@H](N)[C@@H](C)O)C(=O)N[C@H](C(=O)N[C@@H](CC(N)=O)C(=O)N[C@@H](CCCNC(N)N)C(=O)N[C@@H](CCC(=O)O)C(=O)N[C@@H](CC(N)=O)C(=O)N[C@@H](CCCCN)C(=O)O)C(C)C (H-TPMVN[Orn(CH(NH2)2)]ENK-OH),Kd,"protein: STAM2 SH3 domain, PDB entry 1uj0",27 µM (active)
CC[C@H](C)[C@H](N)C(=O)N[C@@H](CCC(N)=O)C(=O)N1CCC[C@H]1C(=O)N1CCC[C@H]1C(=O)N1CCC[C@H]1C(=O)N[C@H](C(=O)N[C@@H](CC(N)=O)C(=O)N[C@@H](CCCNC(N)N)C(=O)N[C@@H](CC(N)=O)C(=O)N[C@@H](CC(C)C)C(=O)N[C@@H](CCCCN)C(=O)N1CCC[C@H]1C(=O)N[C@@H](CC(=O)O)C(=O)N[C@H](C=O)CCCNC(N)N)C(C)C (H-IQPPPVN[Orn(CH(NH2)2)]NLKPD[Orn(CH(NH2)2)]-aldehyde),Kd,"protein: GROWTH FACTOR RECEPTOR-BOUND PROTEIN 2 SH3 DOMAIN, PDB entry 2vwf",8.7 µM (active)
CN1C=CN(CCCN2c3ccccc3Sc3ccc(C(F)(F)F)cc32)C=C1,Kd,"protein: human calmodulin (CaM), PDB entry 1ctr",1 µM (active)
COC(=O)c1cc(N)cc(-c2c(C)noc2C)c1,Kd,"protein: ATPase family AAA domain-containing protein 2 ATAD2A bromodomain, PDB entry 4tte",202 µM (active)
Cn1cc(O[C@@H]2O[C@H](CO)[C@H](O)[C@H](O)[C@H]2O)c2ccccc21,Kd,"protein: PA-I galactophilic lectin, PDB entry 4ljh",19.4 µM (active)
CC(C)[C@H](NC(=O)CNC(=O)CNC(=O)[C@@H](NC(=O)[C@H](C)N)[C@@H](C)O)C(=O)N[C@@H](CCCC[N+](C)(C)C)C(=O)N[C@@H](CCCCN)C(=O)N1CCC[C@H]1C(=O)N[C@@H](Cc1cnc[nH]1)C(=O)N[C@@H](CCCNC(N)N)C(=O)N[C@H](C)Cc1ccc(O)cc1 (H-ATGGV[Lys(Me3)]KPH[Orn(CH(NH2)2)]-X1),Kd,"protein: PHD finger protein 1, PDB entry 2m0o",4.2 µM (active)
CC[C@H](C)[C@H](NC(=O)[C@H](Cc1cnc[nH]1)NC(=O)[C@@H](NC(=O)[C@H](CCCNC(N)N)NC(=O)[C@H](CCCCN)NC(=O)[C@@H](N)CCCNC(N)N)[C@@H](C)CC)C(=O)NCC(=O)N1CCC[C@H]1C(=O)NCC(=O)N[C@@H](CCCNC(N)N)C(=O)N[C@@H](C)C(=O)N[C@@H](Cc1ccccc1)C(=O)N[C@@H](Cc1ccc(O)cc1)C(=O)N[C@@H](C)C(=O)N[C@H](C=O)[C@@H](C)O,Kd,"protein: anti-HIV-1 Fab 537-10D, PDB entry 3ghe",1.3 µM (active)
CC(=O)NCCCC[C@H](NC(=O)[C@@H](NC(=O)CNC(=O)CNC(=O)[C@@H](NC(=O)[C@@H](N)CO)[C@@H](C)O)C(C)C)C(=O)N[C@@H](CCCCN)C(=O)N1CCC[C@H]1C(=O)N[C@@H](Cc1cnc[nH]1)C(=O)N[C@@H](CCCNC(N)N)C(=O)N[C@@H](Cc1ccc(O)cc1)C(=O)N[C@@H](CCCCN)C(=O)N[C@@H](CS)C(=O)O,Kd,"protein: Histone acetyltransferase PCAF, PDB entry 2rnx",402 µM (active)
O[C@@H]1[C@H](O)[C@@H](O[P+](O)(O)O)[C@H](O[P+](O)(O)O)[C@@H](O)[C@@H]1O[P+](O)(O)O,Kd,"protein: Ligand-Binding Domain of rat InsP3 Receptor, PDB entry 3t8s",0.00282 µM (active)
same,Kd,"protein: Rabphilin-3A, PDB entry 4np9",9.4 µM (active)
Nc1ncnc2c1ncn2[C@@H]1O[C@@H]2CO[P+](O)(O)O[C@@H]3[C@H](O)[C@@H](CO[P+](O)(O)O[C@@H]1[C@@H]2O)O[C@H]3n1cnc2c1NC(N)NC2=O (stereo not given in full),Kd,"protein: Stimulator of interferon genes protein, PDB entry 4loi",0.17 µM (active)
Nc1ncnc2c1ncn2[C@@H]1O[C@@H]2CO[P+](O)(O)O[C@@H]3[C@H](O)[C@@H](CO[P+](O)(O)O[C@H]2[C@H]1O)O[C@H]3n1cnc2c1NC(N)NC2=O (stereo not given in full),Kd,"protein: Stimulator of interferon genes protein, PDB entry 4ksy",0.00379 µM (active)
same,Kd,"protein: Stimulator of interferon genes protein, PDB entry 4loh",0.11 µM (active)
same,Kd,"protein: Stimulator of interferon genes protein, PDB entry 4loj",0.3 µM (active)
NC1NC(=O)c2ncn([C@@H]3O[C@@H]4CO[P+](O)(O)O[C@H]4[C@H]3O)c2N1 (stereo not given in full),Kd,"protein: Diguanylate cyclase, PDB entry 4kg1",0.274 µM (active)
CC(C)C[C@@H](CO)NC(=O)[C@H](CO)NC(=O)[C@H](CCCNC(N)N)NC(=O)[C@H](CC(C)C)NC(=O)[C@H](CO)NC(=O)[C@H](C)NC(=O)[C@H](CC(C)C)NC(=O)[C@@H]1CCCN1C(=O)[C@H](Cc1ccc(O)cc1)NC(=O)[C@H](CC(C)C)NC(=O)[C@@H](N)CCC(=O)O (H-ELYPLASL[Orn(CH(NH2)2)]S[Leu(ol)]),Kd,"protein: ALIX, PDB entry 2r05",7 µM (active)
CSCC[C@H](NC(=O)[C@@H]1CCCN1C(=O)[C@@H](NC(=O)[C@H](CCCNC(N)N)NC(=O)[C@H](CO)NC(=O)CN)[C@@H](C)O[P+](O)(O)O)C(=O)N[C@@H](Cc1ccc(O)cc1)C(=O)NCC(=O)O (HELM PEPTIDE1{G.S.[NC(N)NCCC[C@H](N[*:1])C(=O)[*:2]].[C[C@@H](O[P+](O)(O)O)[C@H](N[*:1])C(=O)[*:2]].P.M.Y.G}$$$$V2.0),Kd,"protein: RNA polymerase-associated protein RTF1 homolog, PDB entry 4l1u",5.45 µM (active)
CC(C)C[C@H](NC(=O)[C@H](CC(C)C)NC(=O)[C@H](CCCNC(N)N)NC(=O)[C@H](CO)NC(=O)[C@H](CC(C)C)NC(=O)[C@H](CCCNC(N)N)NC(=O)[C@@H]1CCCN1C(=O)CN)C(=O)N[C@@H](CO)C(=O)N[C@@H](Cc1ccc(O)cc1)C(=O)N[C@@H](C)C(=O)O (HELM PEPTIDE1{G.P.[NC(N)NCCC[C@H](N[*:1])C(=O)[*:2]].L.S.[NC(N)NCCC[C@H](N[*:1])C(=O)[*:2]].L.L.S.Y.A}$$$$V2.0),Kd,"protein: rat Tom20(translocases of outer mitochondrial membranes), PDB entry 1om2",20 µM (active)
CC(C)[C@H](NC(=O)[C@H](CCC(=O)O)NC(=O)[C@H](C)NC(=O)[C@H](Cc1ccc(O)cc1)NC(=O)[C@H](CO)NC(=O)[C@@H]1CCCN1C(=O)[C@@H]1CCCN1C(=O)[C@H](C)NC(=O)[C@@H](N)CCC(=O)O)C(=O)O (H-EAPPSYAEV-OH),Kd,"protein: 3rd WW domain of Human Nedd4, PDB entry 4n7h",3.3 µM (active)
